Bioassay records: PubChem BioAssay, National Center for Advancing Translational Sciences (NCATS)
A selection: hits, their analogues and other compounds. The true share with any hit is near 7.9%.
HCMV inh – human cytomegalovirus inhibition | HFF cells, HCMV-luciferase reporter, 72 h; stronger effect = lower value | AID 1259415 | actives 4.5% (n = 410,000) | activity change, negative = inhibition, % at 57.5 µM; in the data active = activity change below about -60%; inconclusive = no clear call, values can overlap the other calls; inactive = above about -39%
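Steps: HFFs plated, 16 h 37C; compounds added; HCMV-luciferase added to MOI 1 PFU/cell; 72 h 37C; OneGlo reagent, 5 min room temperature; luminescence read, normalized to controls.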
FMDV antiviral – blocks foot and mouth disease virus; FMDV antiviral cell-based qHTS; Potency, µM (titrated, usually from 57.9 µM), hits mostly inhibitors; actives 1.2% (n = 410,000); AID 1159524; calls by dose curve; tested in HEK293T cells; also: read-out not given here; nearly all actives have a fitted effect of over 45% in size
LASV entry inh – blocks Lassa virus binding to or entry into cells | Lassa virus pseudotype entry inhibition, cell reporter | AID 540256 | Potency, µM (series often up to 37.9 µM), usual class: inhibitors | actives 1.2% (n = 300,000); calls by dose curve; tested in HEK293 cells; also: nearly all actives have a fitted effect of over 50% in size
Marburg entry inh – blocks Marburg virus binding to or entry into cells; Marburg virus pseudotyped entry inhibition, cell reporter; Potency, µM (top dose mostly 37.8 µM), actives largely listed as inhibitors; actives 1.8% (n = 300,000); AID 540276; calls by dose curve; tested in HEK293 cells
HCV inh – inhibitors of hepatitis C virus infection; Huh7.5.1 HCVcc-Cre infection, luciferase reporter, 44 h; Potency, µM (top dose mostly 41.8 µM), hits mostly inhibitors; actives 3.4% (n = 340,000); active = well fitted inhibition curve with a large enough effect; inconclusive = small, poorly fitted or top-dose-only effect, or another doubt; inactive = no such curve, though single readings can be large or run the other way
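Antiviral activity was scored by luciferase reporter output from cells infected with HCVcc-Cre (~0.5 moi) in presence of compound, 44 h infection period, cells seeded 1,000/well 4 h prior.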
Large screens that a line does not name were inactive.

c1ccc(Nc2nc(-c3ccc4c(c3)OCO4)nc3ccccc23)cc1	none (no result: HCMV inh, LASV entry inh, Marburg entry inh, HCV inh)
CCOc1ccc(NC(=O)N(Cc2cn(CC)c3ccccc23)C2CCCCCC2)cc1	HCMV inh -87, LASV entry inh inconclusive, Marburg entry inh inconclusive (no result: HCV inh)
CCOP(=O)(Nc1cccc2oc(=O)c3ccccc3c12)OCC	HCV inh inconclusive
N#CC(=C1NC(=O)c2ccccc21)c1nc2ccccc2n1CCO	HCMV inh inconclusive (no result: LASV entry inh, Marburg entry inh, HCV inh)
CCCCNC(=O)C(NC(=O)c1ccc2ccccc2c1)C(=O)c1ccccc1 (configuration not stated)	HCMV inh -64 (no result: LASV entry inh, Marburg entry inh, HCV inh)
CCn1c(CNC(=O)c2cc(OC)c(OC)c(OC)c2)cc2ccccc21	HCMV inh -61.0, LASV entry inh inconclusive, Marburg entry inh inconclusive, HCV inh inconclusive
Cc1cc(Cl)ccc1OC(C)C(=O)Nc1cccc(S(=O)(=O)N2CCOCC2)c1 (configuration not stated)	none (no result: LASV entry inh, Marburg entry inh, HCV inh)
COc1ccc2nc(-c3nc4ccccc4[nH]3)c(C)nc2c1	none (no result: FMDV antiviral, LASV entry inh, Marburg entry inh, HCV inh)
Cc1cc(NC(=O)CCCSc2nc(-c3ccco3)cc(C(F)(F)F)n2)n(-c2ccccc2)n1	FMDV antiviral inconclusive, HCV inh 11µM
COc1ccc(C(=O)Nc2ccc3ccccc3c2)cc1	none (no result: LASV entry inh, Marburg entry inh)
O=c1[nH]c2ccccc2n1C1CCN(C(CCc2ccccc2)c2nnnn2-c2ccc3c(c2)OCCO3)CC1 (configuration not stated)	HCMV inh -104.1, FMDV antiviral 25.1µM (no result: LASV entry inh, Marburg entry inh, HCV inh)
Cc1cc(C)cc(C(=O)N(C)C2CCCN(Cc3ccccc3F)C2)c1 (configuration not stated)	HCV inh 13µM (no result: LASV entry inh, Marburg entry inh)
COc1ccc(-n2ncc(Cl)c(Cl)c2=O)cc1	HCMV inh -101, FMDV antiviral 8.9µM, LASV entry inh inconclusive, Marburg entry inh inconclusive, HCV inh 3.5µM
Cc1ccc2c(C)nc(Nc3nc(CSc4nnc(C)s4)cc(=O)[nH]3)nc2c1	HCMV inh -99, HCV inh inconclusive
CCOc1c(Cl)cc(CNCCc2c[nH]c3ccccc23)cc1OC	HCV inh 22.4µM (no result: LASV entry inh, Marburg entry inh)
Cc1oc2cc3oc(=O)c(CCC(=O)N[C@H](C(=O)O)C(C)C)c(C)c3cc2c1C	none
O=c1c2cnn(-c3ccccc3)c2nc(-c2cccs2)n1-c1ccc(Cl)cc1	FMDV antiviral inconclusive, LASV entry inh inconclusive, HCV inh inconclusive
COc1ccc(/C(C)=N/Nc2ccc(C(=O)O)cc2)cc1OC	LASV entry inh inconclusive, Marburg entry inh inconclusive
CCCCCCCCCCCCCCCC(=O)OC(CO)CO	none (no result: HCMV inh, LASV entry inh, Marburg entry inh, HCV inh)
CCOC(=O)c1cc(-c2ccc(C)cc2)n(CCC(=O)Nc2cc(Cl)ccc2C)c1C	Marburg entry inh inconclusive (no result: LASV entry inh, HCV inh)
Cn1c(=O)c2c(ncn2CCOc2ccc(Br)cc2)n(C)c1=O	HCMV inh inconclusive, FMDV antiviral inconclusive, HCV inh 10µM
CCOP(=O)(OCC)C(Nc1ccccn1)c1ccc(F)cc1 (configuration not stated)	HCMV inh -70
CCC(C)c1ccc(-c2cc(C(=O)OCC(=O)Nc3cc(C)on3)c3ccccc3n2)cc1 (configuration not stated)	LASV entry inh 1.6µM, Marburg entry inh inconclusive
CCC(c1nnnn1-c1ccc(OC)cc1)N1CCC(n2c(=O)[nH]c3ccccc32)CC1 (configuration not stated)	none (no result: LASV entry inh, Marburg entry inh, HCV inh)
CN(C(=O)c1ccncc1)C1CCCN(Cc2ccccc2F)C1 (configuration not stated)	none
N#CCCn1cc(C(=O)Nc2ccc([N+](=O)[O-])cc2)c(-c2ccc3c(c2)OCCO3)n1	HCMV inh -67, LASV entry inh inconclusive
O=C(Nc1ccc(NC(=O)c2ccco2)nc1)c1cccnc1	LASV entry inh inconclusive, Marburg entry inh inconclusive
O=C(NCC1Cc2cccc(-c3ncccn3)c2O1)c1cccc(-c2ccccc2F)c1 (configuration not stated)	none (no result: HCMV inh, LASV entry inh, Marburg entry inh, HCV inh)
O=C(CN1Cc2ccccc2OC(c2ccccc2F)C1)NC(c1ccccn1)C(F)(F)F (configuration not stated)	none (no result: HCMV inh, LASV entry inh, Marburg entry inh, HCV inh)
Cc1ccc(C)c(NS(=O)(=O)c2cc(C(=O)NCc3ccco3)ccc2C)c1	LASV entry inh inconclusive, HCV inh inconclusive
Fc1ccc(-n2cc(-c3ccccc3)c3c(NN4CCOCC4)ncnc32)cc1	HCMV inh inconclusive, LASV entry inh inconclusive, Marburg entry inh inconclusive, HCV inh inconclusive
COc1ccc(-c2nn(-c3ccccc3)cc2/C=N/Nc2cccc(C(=O)O)c2)cc1	HCMV inh -61.0
O=C(Nc1ccc2ccccc2c1)c1cc(F)c(F)cc1Cl	LASV entry inh inconclusive, Marburg entry inh 7.1µM
CCOc1ccc(-c2c(C(=O)N/N=C/c3ccc(Cl)cc3)nnn2-c2nonc2N)cc1	none (no result: LASV entry inh, Marburg entry inh)
O=C(Nc1ccc2ccccc2c1)c1ccccc1Cl	none (no result: LASV entry inh, Marburg entry inh, HCV inh)
Cc1ccc(CSc2cn(CC(=O)N3CCCC3)c3ccccc23)cc1	none (no result: Marburg entry inh, HCV inh)
Cc1cnc(C(=O)N2CCN(S(=O)(=O)c3ccc(F)c(F)c3F)CC2)cn1	none (no result: LASV entry inh, Marburg entry inh)
CCOc1ccccc1NC(=O)CSc1nc2cc(OC)c(OC)cc2c2nc(CCn3c(C)nc4ccccc43)nn12	HCMV inh -93 (no result: HCV inh)
CC(C)c1ccc(CN2CCN(C(=O)CCl)CC2)cc1	HCMV inh -69, FMDV antiviral 18µM, LASV entry inh inconclusive, Marburg entry inh inconclusive, HCV inh 11µM
CC(Oc1ccc(Cl)cc1)C(=O)Nc1ccccc1N1CCOCC1 (configuration not stated)	LASV entry inh inconclusive, Marburg entry inh 13µM, HCV inh inconclusive
COc1ccc(NC(=O)CCS(=O)(=O)c2nc(-c3ccc4c(c3)OCO4)cc(C(F)(F)F)n2)cc1OC	none (no result: HCV inh)
CCOC(=O)c1ccc(NC(=O)c2ccc(CN3CCOCC3)cc2)cc1	HCMV inh inconclusive, FMDV antiviral 25µM, LASV entry inh inconclusive, Marburg entry inh inconclusive, HCV inh inconclusive
CCn1nc(C)c(CN2CCCC(C(=O)c3cccc(OC(C)C)c3)C2)c1C (configuration not stated)	HCMV inh inconclusive, FMDV antiviral inconclusive, HCV inh 8.9µM (no result: LASV entry inh, Marburg entry inh)
COC(=O)C[C@H]1SC(=O)NC1=O	none (no result: HCMV inh, FMDV antiviral, LASV entry inh, HCV inh)
COc1ccc(OC)c(CCNc2nc3cnc(-c4ccccc4Oc4ccccc4)cc3n2C)c1	none (no result: FMDV antiviral, LASV entry inh, Marburg entry inh, HCV inh)
Cc1cccc(NC(=O)CSc2nc3ccc(NC(=O)COc4ccccc4C)cc3s2)c1	LASV entry inh inconclusive, Marburg entry inh inconclusive (no result: HCV inh)
CCn1c(Cc2ccccc2)nnc1SCC(=O)Nc1ccccc1O	LASV entry inh inconclusive
O=C(CCS(=O)(=O)c1nc(-c2ccc3c(c2)OCO3)cc(C(F)(F)F)n1)Nc1ccc(F)c(Cl)c1	HCMV inh -100, FMDV antiviral inconclusive (no result: HCV inh)
COc1ccc2cc(C(=O)C3CCCN(C4CCOCC4)C3)ccc2c1 (configuration not stated)	Marburg entry inh 7.9µM
Cc1cc(C(=O)COC(=O)c2ccc(NC(=O)CC#N)cc2)c(C)n1CC(F)(F)F	none (no result: LASV entry inh, Marburg entry inh, HCV inh)
CC(Oc1cccc(Cl)c1)C(=O)Nc1ccccc1N1CCCC1 (configuration not stated)	LASV entry inh inconclusive
COC(=O)Cc1[nH]nc2c1C(c1ccc(O)c(OC)c1)C(C#N)=C(N)O2 (configuration not stated)	none (no result: LASV entry inh, Marburg entry inh)
O=C1C(Cl)=CC(=Nc2ccc(O)cc2)C=C1Cl	HCMV inh -79 (no result: LASV entry inh, Marburg entry inh)
CCOc1ccccc1CNC(=O)c1cc(-c2ccc(Cl)s2)nc2ccccc12	none (no result: HCV inh)
COc1ccc(NC(=O)CCS(=O)(=O)c2nc(-c3cccs3)cc(C(F)(F)F)n2)cc1OC	HCMV inh -101, FMDV antiviral 22µM, LASV entry inh inconclusive, Marburg entry inh inconclusive (no result: HCV inh)
